Experimental findings from the supplement of paper PMC9135407 are described below.

SMILES strings stand for the structures. Counter-ions that a name gives are not always drawn.

For this experiment, the system named is primary human hepatic stellate cells (donor 1). Kind of experiment: ACTA2 mRNA fold change vs DMSO (normalised to PSMB2); higher = more ACTA2 expression. The settings on record: 48 h. Here is the method:
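Secondary qRT-PCR screen in primary human HSCs (donor 1), 384-well plates, with compounds dispensed in quadruplicate and incubated for 48 h. Cells-to-CT lysates were used for multiplexed TaqMan qPCR of ACTA2 or COL1A1 with PSMB2 as reference. Fold changes versus DMSO come from a linear model (Ct_gene ~ Ct_PSMB2 + plate + chemical). A hit is defined as COL1A1 and ACTA2 FC <0.5 (FDR <0.05) with PSMB2 between 0.2 and 2.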
Consider `O=C1C2CCN(CC2)C1(CO)CO` (90 µM), for which the “ACTA2 mRNA fold change” value is 0.152.
In the case of `O=C1/C(=C/c2ccccc2)C[C@@]2(O)[C@H]3Cc4ccc(O)c5c4[C@@]2(CCN3CC2CC2)[C@H]1O5` [BNTX maleate] (33.3333 µM) it was 0.275.
In the case of `C[C@]12CC[C@H](O)C[C@H]1CC[C@@H]1[C@@H]2CC[C@]2(C)[C@@H](C3=CC(=O)OC3)CC[C@]12O` [Digitoxigenin] (33.3333 µM) it was 0.0171; in that of `O=c1[nH]c2ccccc2n1C1CCN(CCCC(c2ccc(F)cc2)c2ccc(F)cc2)CC1` [Pimozide] (33.3333 µM), 0.0136.
Next, `C[C@H](N)Cn1ccc2cc(F)c(Cl)cc21` [Ro 60-0175 fumarate] (33.3333 µM): 0.532; `CO[C@H]1CC[C@@H](O[C@H]2C[C@H]([C@]3(C)CC[C@]4(C[C@H](O)[C@@H](C)[C@@H]([C@@H](C)/C=C(\C)C(=O)[C@H](C)C[C@H](C)C(=O)O)O4)O3)O[C@]3(O[C@@H]([C@H]4O[C@@](O)(CO)[C@H](C)C[C@@H]4C)C[C@@H]3C)[C@@H]2C)O[C@@H]1C` [Nanchangmycin] (11.1 µM): 0.0291.
Take `Fc1cc(F)c2c(c1)[C@H]1C=CC[C@H]1C(c1cccnc1)N2` (some centres not stated) [Golgicide A] (33.3333 µM): the “ACTA2 mRNA fold change” value turned out to be 0.00835.
For `CCCCCCCCCCCCCC(=O)O[C@@H]1[C@@H](C)[C@@]2(O)[C@@H](C=C(CO)C[C@]3(O)C(=O)C(C)=C[C@@H]23)[C@@H]2C(C)(C)[C@]12OC(C)=O` [Phorbol 12-myristate 13-acetate] (27.0333 µM), the “ACTA2 mRNA fold change” value is 0.624.
With `CN[C@@H]1C[C@H]2O[C@@](C)([C@@H]1OC)n1c3ccccc3c3c4c(c5c6ccccc6n2c5c31)C(=O)NC4` [staurosporine] (35.6667 µM), the “ACTA2 mRNA fold change” value is 0.667.
Next, `COc1ccc2c(c[n+](C)c3c4cc5c(cc4ccc23)OCO5)c1OC` (6.66667 µM): 0.0494.
Next, `C[C@@H]1O[C@@H](O[C@H]2C[C@@H](O)[C@]3(CO)[C@H]4[C@H](O)C[C@]5(C)[C@@H](C6=CC(=O)OC6)CC[C@]5(O)[C@@H]4CC[C@]3(O)C2)[C@H](O)[C@H](O)[C@H]1O` [Ouabain] (33.3333 µM): 0.0189.
For `CN1[C@@H]2CC[C@H]1C[C@@H](OC(c1ccc(F)cc1)c1ccc(F)cc1)C2` [3 α-Bis-(4-fluorophenyl) methoxytropane hydrochloride] (33.3333 µM), the “ACTA2 mRNA fold change” value was determined as 0.094.
In the case of `CCN(CC)CCO[C@H]1CC[C@@]2(C)C(=CC[C@@H]3[C@@H]2CC[C@]2(C)C(=O)CC[C@@H]32)C1` (33.3333 µM) it was 0.123; in that of `CCN1CCN(C(=O)Cc2ccc(Nc3ncc(F)c(Nc4ccc(C(=O)Nc5ccccc5Cl)cc4)n3)cc2)CC1` [Aurora A Inhibitor I] (33.3333 µM), 0.131.
Consider `CC1=C(O)C(=O)C=C2C1=CC=C1[C@@]2(C)CC[C@@]2(C)[C@@H]3C[C@](C)(C(=O)O)CC[C@]3(C)CC[C@]12C` [Celastrol] (3.33333 µM), for which the “ACTA2 mRNA fold change” value is 0.524.
`CC[C@H]1CN2CCc3cc(OC)c(OC)cc3[C@@H]2C[C@@H]1C[C@H]1NCCc2cc(OC)c(OC)cc21` [Emetine] (12.0333 µM): the “ACTA2 mRNA fold change” value was 0.0996.
Consider `O=[N+]([O-])/C=C/c1ccc2c(c1)OCO2` (3.7 µM), for which the “ACTA2 mRNA fold change” value was determined as 0.905.
In the case of `CC1=C(CC/C(C)=C/CCC2=CC[C@H](C3=CC(=O)O[C@H]3O)O[C@H]2O)C(C)(C)CCC1` [Manoalide] (40 µM) it was 0.0669; in that of `CN(C(=O)Cc1ccc(Cl)c(Cl)c1)[C@H](CN1CCCC1)c1ccccc1` [ICI-199,441 hydrochloride] (33.3333 µM), 0.0655.
For the compound `CC1=NCCc2c1[nH]c1cc(O)ccc21` [Harmalol hydrochloride dihydrate] (24.4333 µM), the “ACTA2 mRNA fold change” value stood at 0.546.
Regarding `COc1ccc2[nH]cc(C3=CCNCC3)c2c1` (33.3333 µM), the “ACTA2 mRNA fold change” value is 3.02.
In the case of `CC(C(=O)OC1CC2CCC(C1)N2C)c1ccc(Br)cc1` (configuration not stated) [PG-9 maleate] (33.3333 µM), the “ACTA2 mRNA fold change” value is 0.404.
